Assay results reported in PubChem BioAssay (NCI).
This is part of a sample that, as a whole, favours compounds with a hit. Of some 83,000 tested, about 20% had one in any assay.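 Percent growth is the endpoint: 0 to 100 indicates growth inhibition (40 means 60% inhibition), 0 means no net growth, and negative values indicate cell death.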 Unmarked numbers belong to inactive results. Active and inactive are the calls of the source. How the source made its calls: active means growth percent below 10; inactive means the rest.

Test system: NCI-H23 lung
Assay: NCI-60 one-dose screen, 48 h (100 = growth as untreated, 0 = no growth, -100 = all killed)
Details: 10 µM unless noted

Structure (SMILES) | growth
C=CC(=O)N[C@@H](/C=C/C(=O)OCC)Cc1ccc(-c2cc(Cl)cc(Cl)c2)cc1 | 15.6%
NC(=NCCCOc1ccc(F)cc1)Nc1ccc(I)cc1 | 65.5%
Cc1cc2nc3c4cccc(O)c4n(CCN(C)C)c3nc2cc1C | 32.3%
Oc1ccc(C(c2ccc(O)cc2)c2ccc(Br)cn2)cc1 | -18.2% (active)

Test system: NCI-H226 lung
Assay: as above
Details: 10 µM unless noted

Structure (SMILES) | growth
COc1cc(C=O)ccc1OC1OC(COC(C)=O)C(OC(C)=O)C(OC(C)=O)C1OC(C)=O (configuration not stated) | 93.8%
CC1=CCC(OC(=O)C(C)(O)CCC(O)(C(=O)OC2(C)C=CC(O)(C(C)C)CC2)C(C)C)(C(C)C)CC1 (configuration not stated) | 106%
CC(=O)Nc1cccc(-c2ccc3c(c2)NC(=O)/C3=C\c2ccc[nH]2)c1 | 52.7%
CC(C)(C)c1ccc(NS(=O)(=O)c2ccc3nc(NC(=O)c4cnccn4)[nH]c3c2)cc1 | 44.3%
CC(C)(C)c1cc(/C=N/NC(=O)c2ccccc2NC(=O)c2cccs2)c(O)c(C(C)(C)C)c1 | 55.1%
C#CCNC(=O)[C@H](Cc1ccccc1)NC(=O)[C@]12CC[C@@H](C(=C)C)[C@@H]1[C@H]1CC[C@@H]3[C@@]4(C)CCC(=O)C(C)(C)[C@@H]4CC[C@@]3(C)[C@]1(C)CC2 | 68.7%
CCCCCCNC(=O)Oc1ccc(/C(=C(\C)c2ccccc2)c2ccc(OCCCN(C)C)cc2)cc1 | 104%
CC(=O)Nc1ccc(-c2ccc3c(c2)NC(=O)/C3=C\c2ccc[nH]2)cc1 | 85.8%
CCCCOc1ccc(/C=N/Nc2cc(C)nc3ccc(Br)cc23)cc1 | 90.2%
COc1cc(/C(C)=C(\c2ccc(Cl)cc2)c2ccc(OCCN(C)C)cc2)ccc1F | 91%
O=C(/C=C/c1ccc(Cl)cc1)c1ccc(NC(=O)N2CCN(c3cc4c(cc3F)c(=O)c(C(=O)O)cn4C3CC3)CC2)cc1 | 89.4%
O=C(c1nc2ccccc2[nH]1)C1C(c2ccc(Cl)cc2)C2CC3CCCC[C@H]3N2[C@@]12C(=O)Nc1cc(Cl)ccc12 (some centres not stated) | 58.8%
O=C(NCCNc1nccc(-c2c(-c3cccc(F)c3)nc3sccn23)n1)c1ccc(Cl)cc1 | 51.2%
O=C(CCN1CCCC1)Nc1ccc2c(NCCCc3ccccc3)c3ccccc3nc2c1 | 42.3%
N#CC1=C(/N=C/c2ccccc2)Oc2c(ccc3ccccc23)C1c1ccc([N+](=O)[O-])cc1 (configuration not stated) | 65.3%
Brc1ccc(Nc2csc(-c3ccccn3)n2)cc1 | 70.1%
COc1cc(/C(C)=C(\c2ccc(Cl)cc2)c2ccc(OCCN3CCCC3)cc2)ccc1F | 87.8%
CC(=O)N1c2ccccc2NC2=C(C(=O)NC2(C)C)C1c1ccco1 (configuration not stated) | 96.8%
CCOC(=O)CSc1nc2ccccc2c(=O)n1Cc1ccc(S(N)(=O)=O)cc1 | 100%

Structure (SMILES) | growth
CCCCOc1ccc(/C(C)=N/Nc2cc(C)nc3ccc(Br)cc23)cc1 | 89.6%
COc1cc2c(c(O)c1Cl)C(=O)c1c(O)cc(C[C@H](C)O)cc1[C@H]2[C@H]1c2cc(C[C@H](C)O)cc(O)c2C(=O)c2c1cc(OC)c(Cl)c2O | 19%
O=C(c1ccccc1)N1N=C(c2ccc(-n3ccc(C(F)(F)F)n3)c(F)c2)CC1c1ccc[nH]1 (configuration not stated) | 108%
O=C(Nc1ccc(-c2ccc3c(c2)NC(=O)/C3=C\c2ccc[nH]2)cc1)NC1CC1 | 101%
O=c1ccc(-c2nc(N3CCOCC3)c3ccccc3n2)c[nH]1 | 91.7%
COc1cc(/C=C\C(=O)O)ccc1OCc1ccccc1 | 80.2%
COc1ccc(C(C)=O)c(OC)c1 | 95.1%
NC1=NN=C(N)C1=Cc1cc2ccccc2n2nnnc12 | 100%
C=C1C(=O)O[C@H]2[C@H]1CC/C(CNC(=O)/C=C/c1cccc(OC)c1)=C\CC[C@@]1(C)O[C@@H]21 | 73.6%
CNC(=O)c1cc(Cn2nc(C)c(NC(=O)Nc3ccc(Cl)c(C(F)(F)F)c3)c2C)ccn1 | 96.6%
Cc1ccc(/C=N/NC(=O)CSc2nc3ccccc3c(=O)n2Cc2ccc(S(N)(=O)=O)cc2)cc1 | 84.6%
O=C(Cc1ccc(/C=C/C(=O)c2ncc[nH]2)cc1)Nc1ccc(Cl)cc1 | 82.2%
CCCOC(=O)N[C@H]1CCc2c(Cl)c(OC)c(OC)c(OC)c2-c2ccc(SC)c(=O)cc21 | 6.58% (active)
O=S(=O)(NCCCNc1nccc(-c2c(-c3cccc(O)c3)nc3occn23)n1)c1ccc(Cl)cc1 | 108%
COc1cc2c(=O)n(CCN(C)C)c3c4cc5c(cc4ccc3c2cc1OC)OCO5 | -97.6% (active)
C=CC(=O)N[C@@H](/C=C/C(=O)OCC)Cc1ccc(-c2cc(Cl)cc(Cl)c2)cc1 | 10.8%
NC(=NCCCOc1ccc(F)cc1)Nc1ccc(I)cc1 | 93.7%
Cc1cc2nc3c4cccc(O)c4n(CCN(C)C)c3nc2cc1C | 37%
Oc1ccc(C(c2ccc(O)cc2)c2ccc(Br)cn2)cc1 | -14% (active)
